# Source: PubChem BioAssay (National Center for Advancing Translational Sciences (NCATS))
# This is a sample that favours compounds with a hit; in the whole collection about 4.6% have one here.
# D1 antagonist: antagonists of human D1 dopamine receptor. HEK293 TREx D1 cells, calcium flux, dopamine EC80; hits give low values. activity change, negative = inhibition, % at 10 µM. actives 3.2% (n = 360,000); in the data active = activity change below about -30%
#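 Using tetracycline-induced force-coupled D1 Hek293 cells and a calcium dye, signals were followed for 180 s after compound, then for 180 s after EC80 dopamine, to detect inhibitors.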
# D1 ag: agonists of human D1 dopamine receptor; activation, % at 2 µM; HEK293 T-REx D1 cells, calcium flux, agonist mode; actives 1% (n = 360,000); P21728
#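 Tetracycline-induced HEK293 TREx D1 cells, force-coupled to calcium signalling, were dye-loaded with a no-wash calcium kit. Compound was pin-added after a 10 s baseline. Fluorescence was read kinetically at 1 cycle/s for 180 s, with calcium rises flagged as agonism.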
# D1 potentiator: human D1 dopamine receptor positive modulation; potentiation, % at 10 µM; actives 0.036% (n = 360,000); AID 504651; HEK293 TREx D1 cells, calcium flux, dopamine EC20 potentiation; P21728; in the data active = potentiation above about 30%
# TRHR enhancer: allosterically enhances the human TRH receptor | P34981 | TRHR cells, fluo-8 calcium fluorescence, EC20 TRH enhancement | enhancement, % at 2 µM | actives 0.66% (n = 360,000); in the data active = enhancement above about 30%
# Target sequence (P34981 whole entry, looked up): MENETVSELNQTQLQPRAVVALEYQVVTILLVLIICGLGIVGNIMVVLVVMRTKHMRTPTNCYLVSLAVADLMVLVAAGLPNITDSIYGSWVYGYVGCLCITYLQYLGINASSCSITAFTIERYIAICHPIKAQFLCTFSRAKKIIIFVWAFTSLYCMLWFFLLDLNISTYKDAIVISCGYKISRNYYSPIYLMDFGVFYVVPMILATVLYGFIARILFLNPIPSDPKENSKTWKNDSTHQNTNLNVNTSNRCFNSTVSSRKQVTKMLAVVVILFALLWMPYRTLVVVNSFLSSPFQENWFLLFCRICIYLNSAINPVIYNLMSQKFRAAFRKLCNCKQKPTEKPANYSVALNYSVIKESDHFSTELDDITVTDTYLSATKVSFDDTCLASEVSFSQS
#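 TRHR-expressing cells loaded with fluo-8 calcium dye were read kinetically (ex 480/em 530) during compound addition, then stimulated with an EC20 of TRH (10 nM final). Enhancement of the Gq-mediated intracellular calcium response was scored.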
# TRHR ag: TRH receptor (human) agonism. P34981. TRHR cells, calcium flux fluo-8, FDSS agonist mode. activation, % at 2 µM. actives 0.18% (n = 360,000)
#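 Fluo-8-loaded TRHR cells; 10 s baseline, compound added, kinetic Ca2+ fluorescence read 1/s, agonist mode.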
# Numbers stand for hits; n = inactive; x = not tested or not shown. Cut-off read from the data, not from the text of the source, unless noted: active = activation above about 30%; inactive = the rest.
SMILES,D1 antagonist,D1 ag,D1 potentiator,TRHR enhancer,TRHR ag
CC(=O)N1CCN(C(=O)c2cc(S(=O)(=O)Nc3ccc(S(C)(=O)=O)cc3)ccc2Cl)CC1,n,n,n,n,n
COc1cc(C(=O)NNC(=S)NC(=O)c2ccccc2C)cc(OC)c1OC,n,47,n,n,n
O=C(Nc1ccc(Cc2ccncc2)cc1)C1CCC(N2C(=O)C3CCCCC3C2=O)CC1 (stereo unspecified),-38.6,n,n,n,n
O=C(O)c1ccc(CSc2nnc(SCc3ccccc3)s2)cc1,-47,n,n,n,n
CC(C)NCCCOc1ccc(Cl)cc1Br,n,47.0,n,n,n
CCN(c1ccccc1)S(=O)(=O)c1ccc(C(=O)Oc2ccc(C(C)=O)cc2)cc1,-38,n,n,n,n
COc1ccc(CN2C(=O)c3cccnc3C2O)cc1 (stereo unspecified),n,n,n,n,n
O=c1c2cccc3c(N4CCOCC4)ccc(c32)c2nc3ccccc3n12,n,72,n,n,51
O=C1C2CC=CCC2C(=O)N1Nc1ccccc1 (stereo unspecified),n,n,n,n,n
CCCOc1cccc(C2C(C(=O)c3ccco3)=C(O)C(=O)N2c2nnc(C)s2)c1 (stereo unspecified),n,76,x,n,n
CCOc1ccc(C(=O)NCc2ccc3c(c2)CCN3C(=O)c2ccc(C)cc2)cc1OCC,-66,n,n,n,n
COCCCNc1nc2c(c(=O)n(Cc3ccc(OC)cc3)c(=O)n2C)n1C,n,n,n,n,n
O=C(N/N=C/c1ccc([N+](=O)[O-])o1)c1ccc(NS(=O)(=O)c2cccs2)cc1,-88.8,n,n,n,n
N#Cc1c(-n2ncnc2-c2ccccc2C(F)(F)F)sc2c1CCCCC2,n,n,n,n,n
O=C(NCc1ccco1)c1ccc2ccccc2c1,n,n,n,n,n
COCCCNCCCCOc1ccccc1-c1ccccc1,-37.5,n,n,n,n
C/C(=N\NC(=O)c1cccc(N/N=C(\C)c2ccccc2)c1)c1ccccc1,n,n,n,n,n
CS(=O)(=O)n1nc(-c2cccnc2)nc1NCc1ccccc1,n,n,n,n,n
Cc1ccccc1N(CC(=O)NCCc1ccccc1)C(=O)CCC(=O)Nc1ccccn1,n,n,n,n,n
CCN(CC)c1ccc(C(=O)O)cc1,n,n,n,n,n
CCOc1ccccc1N1CC(c2nc3ccccc3n2CCCCOc2ccccc2)CC1=O (stereo unspecified),n,31,n,n,n
COC(=O)c1nc2ccc(C)cn2c1F,-58,n,n,n,n
C/C(=N\NC(=O)c1cccc(N/N=C(\C)c2ccc([N+](=O)[O-])cc2)c1)c1ccc([N+](=O)[O-])cc1,-38,n,n,n,n
COc1ccc(C(CNC(=O)CNC(=O)c2cccc(Cl)c2)N2CCCC2)cc1 (stereo unspecified),-37,n,x,n,n
CCCN(C(=O)COc1ccc(C(C)=O)cc1OC)C1CCS(=O)(=O)C1 (stereo unspecified),n,n,n,n,n
SMILES,D1 antagonist,D1 ag,D1 potentiator,TRHR enhancer,TRHR ag
O=C(Nc1ccc(C(=O)Oc2ccccc2)c(O)c1)c1ccco1,-36,n,n,n,n
COc1ccccc1NC(=O)CSc1nc(-c2ccc(C)cc2)nc2c1Cc1c(CO)cnc(C)c1O2,n,n,n,n,n
O=C1C2CCCCN2C(=O)N1CCCCN1CCN(c2ccc(F)cc2)CC1 (stereo unspecified),n,n,n,n,n
Cc1nn2c(-c3cccc(NC(=O)c4ccc(Cl)cc4)c3)nnc2c2ccccc12,n,n,n,42.2,n
Cc1ccc(C)c(CNC(=O)C2CCCCN2S(=O)(=O)c2ccc(F)cc2)c1 (stereo unspecified),-37,44,n,n,n
CN(C)C(=O)N1CCC(C(=O)NCc2ccccc2)CC1,n,n,n,34.4,n
C/C(=N\NC(=S)NCc1ccccc1)c1ccc2c(c1)OCCO2,-31,n,n,n,n
COc1cc(CN2CCC(Oc3cc(C(=O)NC4CC4)ccc3OC)CC2)cc(OC)c1,-75,n,n,n,n
CCc1ccc(NC(=S)NC2CCN(Cc3ccccc3)CC2)cc1,-81,34,n,n,n
COCCCNC(=S)N1CCN(c2nc(-c3ccccc3)cs2)CC1,-33,n,n,n,n
CCc1ccc(OCC(=O)Nc2ccc(S(=O)(=O)Nc3ccccn3)cc2)cc1,n,42,n,n,n
CCC(=O)NC(Nc1sc2c(c1C(=O)OC)CCCC2)(C(F)(F)F)C(F)(F)F,n,n,n,n,n
C#CCOCCOCCOCCNc1nc(N2CCN(C(=O)CCCCCCCCCCNC(=O)[C@H](CCC(=O)O)n3cc(CCCCCN)nn3)CC2)nc(N2CCN(C(=O)CCCCCCCCCCNC(=O)[C@@H]([C@H](C)O)n3cc(C)nn3)CC2)n1,n,n,n,n,n
C(#Cc1ccccc1)C[N+]1(CC#Cc2cccc3ccccc23)CCCC1,n,n,n,n,n
Cn1c(=O)n(C)c2cc(NS(=O)(=O)c3ccc4c(c3)CCCC4)ccc21,-34,n,n,n,n
Cc1cc(C)cc(-n2c(C)cc(/C=N\NC(=O)COc3cccc4cccnc34)c2C)c1,n,45.1,n,n,n
CN1CCN(c2ncc(CN3C(=O)c4ccccc4C3=O)s2)CC1,n,n,n,n,n
C=CCOC(=O)C1=C[C@H](c2ccc(Br)cc2)[C@@H](CCCO)[C@H](OCC)O1,n,n,n,n,n
CC1CCCCN1Cc1c(O)ccc2c(=O)c(-c3nc4ccccc4s3)coc12 (stereo unspecified),n,n,n,32,n
COC(=O)C(CC(=O)c1ccc(Cl)cc1)c1ccc(C(C)C)cc1 (stereo unspecified),-30,n,n,n,n
Cc1cc(N=Nc2ccc(C)c(N=Nc3cc(C)c(N)cc3N)c2)c(N)cc1N,n,n,n,n,n
COc1ccc(CCNC(=O)CCS(=O)(=O)c2ccc3c(c2)NC(=O)CS3)cc1OC,n,n,n,n,n
COc1ccc2c(c1)cc(C)c1nnc(SCC(=O)N3CCN(C(=O)c4ccco4)CC3)n12,n,n,n,n,n
COc1ccc(OCC(=O)Nc2ccc(S(=O)(=O)N3CCOCC3)cc2)cc1,n,n,n,n,n
CCOc1ccc(S(=O)(=O)N2CCC(C(=O)N3CCOCC3)CC2)cc1C,n,n,n,n,n
SMILES,D1 antagonist,D1 ag,D1 potentiator,TRHR enhancer,TRHR ag
Cc1ccc(OCC(=O)Nc2ccc(N3CCCC3)cc2)cc1C,n,n,n,n,n
COc1ccc(CNC(=O)Cn2c(SCC(=O)N(C)c3ccccc3)nc3ccccc32)cc1,n,n,n,n,n
COc1cccc(C2=NOC(C(=O)Nc3cccnc3)C2)c1 (stereo unspecified),n,n,n,n,n
O=C(CNc1cccc2ccccc12)N/N=C/c1ccc(OC(=O)/C=C/c2ccco2)cc1,-70,n,n,n,n
COc1ccc(S(=O)(=O)NCc2ccccn2)c(Cl)c1Cl,n,n,n,n,n
CN(CC(=O)Nc1cccc(S(=O)(=O)N(C)C)c1)Cc1ccccc1,n,n,x,n,n
COc1ccc(/C=C/c2ccncc2)cc1,-34,n,n,n,n
Cc1cc(OCC(=O)Nc2ccc(S(=O)(=O)N3CCN(C)CC3)cc2)ccc1Cl,n,n,n,n,n
Cc1ccc(C(=O)Nc2nc(-c3ccc(F)cc3)cs2)o1,-48,n,n,n,n
Cc1cccc[n+]1CC(=O)N1c2ccccc2Sc2ccccc21,n,n,n,31,n
